According to PMC7862700, “An all-to-all approach to the identification of sequence-specific readers for epigenetic DNA modifications on cytosine”:

Key:
Test in all cases: DAPPL (digital affinity profiling via proximity ligation, sequencing); 10 mM Tris-HCl pH 7.5, 50 mM NaCl, 1 mM DTT, 4% glycerol, room temperature, 30 min; GST-TFs on glutathione beads, 16-mer random dsDNA library, 0.1% formaldehyde crosslink after washing; high values mean tight binding
Details in all cases: protein: recombinant; tags: N-terminal GST; dsDNA, one strand shown
FLI1 = biological target: T1, FLI1 (Homo sapiens, UniProt Q01543 1-452)
T1 sequence: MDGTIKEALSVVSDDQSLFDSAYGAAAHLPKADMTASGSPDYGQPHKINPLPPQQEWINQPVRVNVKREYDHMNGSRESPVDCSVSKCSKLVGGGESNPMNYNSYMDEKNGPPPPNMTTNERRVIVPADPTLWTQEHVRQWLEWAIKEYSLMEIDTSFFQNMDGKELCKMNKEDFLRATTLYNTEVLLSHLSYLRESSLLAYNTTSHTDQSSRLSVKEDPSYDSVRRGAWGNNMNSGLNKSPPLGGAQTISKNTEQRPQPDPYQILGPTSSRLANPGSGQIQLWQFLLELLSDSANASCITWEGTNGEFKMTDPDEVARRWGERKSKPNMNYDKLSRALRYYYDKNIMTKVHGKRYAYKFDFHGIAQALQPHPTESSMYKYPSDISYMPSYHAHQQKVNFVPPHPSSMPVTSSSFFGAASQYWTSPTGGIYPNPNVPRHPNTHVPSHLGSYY
Summary of the method: (§1)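 GST fusions of human transcription factors were expressed in yeast and captured with glutathione beads. Once given DNA barcodes and pooled alongside a tag-only sample, they were incubated for 30 min at room temperature with 200 nmole of a random double-stranded 16-mer DNA library in Tris/NaCl/DTT/glycerol buffer, then washed, crosslinked (0.1% formaldehyde), proximity-ligated, PCR-amplified and sequenced on an Illumina NextSeq500. The binding signal of each hexamer is its read frequency for a factor divided by its frequency for the tag-only sample.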

ELK1 = biological target: T2, ELK1 (Homo sapiens, UniProt P19419 1-428)
T2 sequence: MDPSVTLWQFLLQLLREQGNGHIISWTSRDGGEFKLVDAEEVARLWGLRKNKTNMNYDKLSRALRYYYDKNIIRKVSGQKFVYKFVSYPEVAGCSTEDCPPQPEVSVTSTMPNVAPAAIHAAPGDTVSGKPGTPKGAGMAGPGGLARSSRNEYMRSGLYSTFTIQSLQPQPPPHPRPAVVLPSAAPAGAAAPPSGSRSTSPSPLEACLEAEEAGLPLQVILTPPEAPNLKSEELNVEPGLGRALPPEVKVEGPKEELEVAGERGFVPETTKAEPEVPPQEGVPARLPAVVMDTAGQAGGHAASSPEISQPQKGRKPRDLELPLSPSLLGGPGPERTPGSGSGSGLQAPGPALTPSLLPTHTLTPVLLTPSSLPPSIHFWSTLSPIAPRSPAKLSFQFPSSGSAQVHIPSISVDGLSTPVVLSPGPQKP
Summary of the method: as §1

GABPA = biological target: T3, GABPA (Homo sapiens, UniProt Q06546 1-454)
T3 sequence: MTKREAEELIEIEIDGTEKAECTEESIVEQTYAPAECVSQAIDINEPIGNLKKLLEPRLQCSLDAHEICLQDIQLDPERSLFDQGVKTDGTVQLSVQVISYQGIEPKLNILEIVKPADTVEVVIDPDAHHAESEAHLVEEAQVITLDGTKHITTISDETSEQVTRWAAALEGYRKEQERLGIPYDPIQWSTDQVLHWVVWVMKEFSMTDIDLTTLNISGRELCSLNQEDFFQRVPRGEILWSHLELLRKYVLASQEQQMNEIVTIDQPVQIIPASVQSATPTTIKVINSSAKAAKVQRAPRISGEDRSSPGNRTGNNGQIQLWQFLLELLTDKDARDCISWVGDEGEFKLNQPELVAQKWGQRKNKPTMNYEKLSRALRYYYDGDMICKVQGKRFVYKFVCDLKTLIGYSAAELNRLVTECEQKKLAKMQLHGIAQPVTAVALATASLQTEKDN
Summary of the method: as §1

ERG = biological target: T4, ERG (Homo sapiens, UniProt P11308 1-479)
T4 sequence: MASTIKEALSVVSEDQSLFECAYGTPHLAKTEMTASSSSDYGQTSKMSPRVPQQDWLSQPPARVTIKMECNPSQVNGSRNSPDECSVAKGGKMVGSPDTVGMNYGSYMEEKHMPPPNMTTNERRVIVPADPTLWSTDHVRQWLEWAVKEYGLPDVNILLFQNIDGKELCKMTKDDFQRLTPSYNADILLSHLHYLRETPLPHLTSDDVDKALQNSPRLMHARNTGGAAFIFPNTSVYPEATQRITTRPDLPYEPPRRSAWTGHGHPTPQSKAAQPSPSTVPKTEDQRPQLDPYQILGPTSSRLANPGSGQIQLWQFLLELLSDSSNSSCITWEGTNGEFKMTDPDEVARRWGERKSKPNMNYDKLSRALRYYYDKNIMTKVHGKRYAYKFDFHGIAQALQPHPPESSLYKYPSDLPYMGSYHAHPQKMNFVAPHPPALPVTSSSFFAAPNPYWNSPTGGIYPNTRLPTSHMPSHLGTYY
Summary of the method: as §1

ELF1 = ELF1 (Homo sapiens, UniProt P32519 1-619)
ELF1, sequence (P32519 whole entry): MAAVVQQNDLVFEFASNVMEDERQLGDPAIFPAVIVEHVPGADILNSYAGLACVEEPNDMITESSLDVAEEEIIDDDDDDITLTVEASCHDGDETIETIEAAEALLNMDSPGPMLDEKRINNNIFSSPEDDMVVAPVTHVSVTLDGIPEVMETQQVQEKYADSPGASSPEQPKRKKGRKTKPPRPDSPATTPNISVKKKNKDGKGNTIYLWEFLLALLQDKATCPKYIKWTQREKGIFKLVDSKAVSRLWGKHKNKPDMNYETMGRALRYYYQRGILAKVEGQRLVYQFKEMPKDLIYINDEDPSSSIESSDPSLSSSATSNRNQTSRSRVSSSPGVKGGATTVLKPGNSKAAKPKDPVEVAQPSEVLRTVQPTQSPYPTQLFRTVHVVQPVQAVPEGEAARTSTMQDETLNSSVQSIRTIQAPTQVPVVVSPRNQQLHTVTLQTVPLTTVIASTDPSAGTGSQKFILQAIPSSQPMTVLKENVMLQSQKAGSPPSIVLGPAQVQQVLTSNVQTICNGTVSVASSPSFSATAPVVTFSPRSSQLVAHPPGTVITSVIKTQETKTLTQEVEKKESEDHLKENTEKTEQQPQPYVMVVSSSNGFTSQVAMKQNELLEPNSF
Summary of the method: as §1

EHF = biological target: T5, EHF (Homo sapiens, UniProt Q9NZC4 1-300)
T5 sequence: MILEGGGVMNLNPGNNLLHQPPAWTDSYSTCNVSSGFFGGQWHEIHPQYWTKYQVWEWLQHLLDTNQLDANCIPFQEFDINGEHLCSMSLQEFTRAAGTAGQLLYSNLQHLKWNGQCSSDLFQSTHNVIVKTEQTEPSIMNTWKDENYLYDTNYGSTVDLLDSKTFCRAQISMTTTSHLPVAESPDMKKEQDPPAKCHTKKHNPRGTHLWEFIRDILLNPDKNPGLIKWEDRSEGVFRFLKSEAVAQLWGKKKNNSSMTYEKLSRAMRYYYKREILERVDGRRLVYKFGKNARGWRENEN
Summary of the method: as §1

SPI1 = SPI1 (Homo sapiens, UniProt P17947 1-270)
Summary of the method: as §1

SPIB = SPIB (Homo sapiens, UniProt Q01892 1-262)
SPIB, sequence (Q01892 whole entry): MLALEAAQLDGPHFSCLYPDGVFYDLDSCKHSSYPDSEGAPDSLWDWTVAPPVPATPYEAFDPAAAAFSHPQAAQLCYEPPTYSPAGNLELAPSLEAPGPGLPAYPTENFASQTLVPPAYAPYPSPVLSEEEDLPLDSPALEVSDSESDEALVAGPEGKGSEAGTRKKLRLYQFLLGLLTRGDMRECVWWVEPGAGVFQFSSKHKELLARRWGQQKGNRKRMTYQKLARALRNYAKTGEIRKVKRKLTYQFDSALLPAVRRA
Summary of the method: as §1

ELK3 = biological target: T6, ELK3 (Homo sapiens, UniProt P41970 1-407)
T6 sequence: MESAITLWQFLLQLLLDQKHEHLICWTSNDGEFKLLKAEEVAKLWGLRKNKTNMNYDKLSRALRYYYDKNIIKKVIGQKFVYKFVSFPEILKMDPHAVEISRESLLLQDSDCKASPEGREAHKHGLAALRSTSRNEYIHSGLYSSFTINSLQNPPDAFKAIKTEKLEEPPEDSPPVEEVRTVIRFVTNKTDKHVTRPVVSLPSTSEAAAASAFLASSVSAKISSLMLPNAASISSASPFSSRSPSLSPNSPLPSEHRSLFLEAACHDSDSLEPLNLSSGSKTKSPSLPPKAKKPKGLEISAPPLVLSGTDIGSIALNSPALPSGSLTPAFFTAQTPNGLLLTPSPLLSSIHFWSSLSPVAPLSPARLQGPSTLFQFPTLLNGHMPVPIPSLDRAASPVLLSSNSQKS
Summary of the method: as §1

Which results are given for AAGTTG?
binding signal (FLI1): 1.09 fold enrichment (6-mer frequency, TF over GST control); binding signal (ELK1): 1.07 fold enrichment (6-mer frequency, TF over GST control); binding signal (GABPA): 1.1 fold enrichment (6-mer frequency, TF over GST control); binding signal (ERG): 1.08 fold enrichment (6-mer frequency, TF over GST control); binding signal (ELF1): 1.08 fold enrichment (6-mer frequency, TF over GST control); binding signal (EHF): 1.14 fold enrichment (6-mer frequency, TF over GST control); binding signal (SPI1): 1.13 fold enrichment (6-mer frequency, TF over GST control); binding signal (SPIB): 1.1 fold enrichment (6-mer frequency, TF over GST control); binding signal (ELK3): 1.11 fold enrichment (6-mer frequency, TF over GST control)

What does the source list for CCGACA?
binding signal (FLI1): 1.2 fold enrichment (6-mer frequency, TF over GST control); binding signal (ELK1): 1.18 fold enrichment (6-mer frequency, TF over GST control); binding signal (GABPA): 1.11 fold enrichment (6-mer frequency, TF over GST control); binding signal (ERG): 1.29 fold enrichment (6-mer frequency, TF over GST control); binding signal (ELF1): 1.27 fold enrichment (6-mer frequency, TF over GST control); binding signal (EHF): 1.21 fold enrichment (6-mer frequency, TF over GST control); binding signal (SPI1): 1.24 fold enrichment (6-mer frequency, TF over GST control); binding signal (SPIB): 1.25 fold enrichment (6-mer frequency, TF over GST control); binding signal (ELK3): 1.16 fold enrichment (6-mer frequency, TF over GST control)

For ATGTCC, which binding signal (FLI1) is on record?
Its binding signal is 1.56 fold enrichment (6-mer frequency, TF over GST control).

And the binding signal (ELK1)?
Its binding signal is 1.53 fold enrichment (6-mer frequency, TF over GST control).

What about the binding signal (GABPA) of the same sequence?
Its binding signal is 1.54 fold enrichment (6-mer frequency, TF over GST control).

What about the binding signal (ERG) of the same sequence?
Its binding signal is 1.75 fold enrichment (6-mer frequency, TF over GST control).

And the binding signal (ELF1)?
The binding signal was 1.58 fold enrichment (6-mer frequency, TF over GST control).

And the binding signal (EHF)?
The binding signal was 1.54 fold enrichment (6-mer frequency, TF over GST control).

What about the binding signal (SPI1) of the same sequence?
The binding signal was 1.35 fold enrichment (6-mer frequency, TF over GST control).

And the binding signal (SPIB)?
The binding signal was 1.55 fold enrichment (6-mer frequency, TF over GST control).

And the binding signal (ELK3)?
The binding signal was 1.75 fold enrichment (6-mer frequency, TF over GST control).

CCGCCG was tested. Which binding signal (FLI1) did it give?
Its binding signal is 1.29 fold enrichment (6-mer frequency, TF over GST control).

What about the binding signal (ELK1) of the same sequence?
The binding signal was 1.4 fold enrichment (6-mer frequency, TF over GST control).

And the binding signal (GABPA)?
Its binding signal is 1.41 fold enrichment (6-mer frequency, TF over GST control).

And the binding signal (ERG)?
Its binding signal is 1.37 fold enrichment (6-mer frequency, TF over GST control).

What about the binding signal (ELF1) of the same sequence?
The binding signal was 1.26 fold enrichment (6-mer frequency, TF over GST control).

What about the binding signal (EHF) of the same sequence?
Its binding signal is 1.34 fold enrichment (6-mer frequency, TF over GST control).

What about the binding signal (SPI1) of the same sequence?
The binding signal was 1.27 fold enrichment (6-mer frequency, TF over GST control).

And the binding signal (SPIB)?
Its binding signal is 1.16 fold enrichment (6-mer frequency, TF over GST control).

And the binding signal (ELK3)?
The binding signal was 1.26 fold enrichment (6-mer frequency, TF over GST control).

Which results are given for AAGGTA?
binding signal (FLI1): 1.1 fold enrichment (6-mer frequency, TF over GST control); binding signal (ELK1): 1.08 fold enrichment (6-mer frequency, TF over GST control); binding signal (GABPA): 1.18 fold enrichment (6-mer frequency, TF over GST control); binding signal (ERG): 1.05 fold enrichment (6-mer frequency, TF over GST control); binding signal (ELF1): 1.13 fold enrichment (6-mer frequency, TF over GST control); binding signal (EHF): 1.1 fold enrichment (6-mer frequency, TF over GST control); binding signal (SPI1): 1.07 fold enrichment (6-mer frequency, TF over GST control); binding signal (SPIB): 1.05 fold enrichment (6-mer frequency, TF over GST control); binding signal (ELK3): 1.09 fold enrichment (6-mer frequency, TF over GST control)

Which results are given for TTATTA?
binding signal (FLI1): 1.17 fold enrichment (6-mer frequency, TF over GST control); binding signal (ELK1): 1.05 fold enrichment (6-mer frequency, TF over GST control); binding signal (GABPA): 1.04 fold enrichment (6-mer frequency, TF over GST control); binding signal (ERG): 1.1 fold enrichment (6-mer frequency, TF over GST control); binding signal (ELF1): 1.1 fold enrichment (6-mer frequency, TF over GST control); binding signal (EHF): 1.14 fold enrichment (6-mer frequency, TF over GST control); binding signal (SPI1): 1.1 fold enrichment (6-mer frequency, TF over GST control); binding signal (SPIB): 1.04 fold enrichment (6-mer frequency, TF over GST control); binding signal (ELK3): 1.2 fold enrichment (6-mer frequency, TF over GST control)

GTTTTC was tested. Which binding signal (FLI1) did it give?
The binding signal was 1.19 fold enrichment (6-mer frequency, TF over GST control).

And the binding signal (ELK1)?
Its binding signal is 1.2 fold enrichment (6-mer frequency, TF over GST control).

And the binding signal (GABPA)?
Its binding signal is 1.23 fold enrichment (6-mer frequency, TF over GST control).

What about the binding signal (ERG) of the same sequence?
Its binding signal is 1.24 fold enrichment (6-mer frequency, TF over GST control).

And the binding signal (ELF1)?
The binding signal was 1.15 fold enrichment (6-mer frequency, TF over GST control).

What about the binding signal (EHF) of the same sequence?
The binding signal was 1.28 fold enrichment (6-mer frequency, TF over GST control).

And the binding signal (SPI1)?
Its binding signal is 1.17 fold enrichment (6-mer frequency, TF over GST control).

And the binding signal (SPIB)?
The binding signal was 1.2 fold enrichment (6-mer frequency, TF over GST control).

What about the binding signal (ELK3) of the same sequence?
The binding signal was 1.23 fold enrichment (6-mer frequency, TF over GST control).
